According to PubChem BioAssay (NCI):
This is part of a sample that, as a whole, favours compounds with a hit. Of some 79,000 tested, about 15% had one in any assay. Activity calls are given as the source filed them. No stated cut-off is given here; in the data, active means growth inhibition above about 70%; inactive means the rest.

Columns and labels:
[1] = NCI Yeast Anticancer Drug Screen. Data for the rad52 strain (AID 147);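 further: 0% = growth of vehicle-treated control cultures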; conditions: S. cerevisiae rad52 mutant growth inhibition, stronger effect = higher value
Outline: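 Read-out: growth inhibition versus vehicle-treated controls. Cells were a DNA repair-deficient yeast strain treated with compounds.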

[2] = NCI Yeast Anticancer Drug Screen. Data for the wt1 strain (AID 149);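 further: 0% = growth of vehicle-treated wt1 cultures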; conditions: S. cerevisiae wt1 strain (SPY 50644) growth inhibition, stronger effect = higher value
Outline: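 Each compound is tested on wt1 yeast and the loss of growth versus vehicle gives the inhibition value.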

[3] = NCI Yeast Anticancer Drug Screen. Data for the rad50EPP+ strain (AID 151);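 further: 0% = growth of vehicle-treated control cultures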; conditions: S. cerevisiae rad50 mutant strain, stronger effect = higher value
Outline: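 Growth inhibition read against vehicle controls in rad50EPP+ yeast, a strain altered in DNA damage repair, after compound exposure.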

[4] = NCI Yeast Anticancer Drug Screen. Data for the mgt1 strain (AID 153); conditions: S. cerevisiae mgt1 mutant growth inhibition, stronger effect = higher value
Outline: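 mgt1 yeast grown with test compound; read-out is growth inhibition versus vehicle-treated cultures.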

[5] = NCI Yeast Anticancer Drug Screen. Data for the rad50 strain (AID 155);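 further: 0% = growth of vehicle-only cultures of the same strain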; conditions: S. cerevisiae rad50 strain growth inhibition, stronger effect = higher value
Outline: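 Vehicle-treated cultures provide the reference for the growth inhibition reported for compound-exposed, repair-deficient yeast.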

[6] = NCI Yeast Anticancer Drug Screen. Data for the mec2-1 strain (AID 157); conditions: S. cerevisiae mec2-1 strain, stronger effect = higher value
Outline: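 Yeast mec2-1 mutant treated with compound. Readout: growth inhibition vs vehicle controls.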

[7] = NCI Yeast Anticancer Drug Screen. Data for the rad14 strain (AID 159);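 further: 0% = growth of vehicle-treated control cultures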; conditions: S. cerevisiae rad14 strain growth inhibition, stronger effect = higher value
Outline: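 Inhibition of growth is reported for a repair-deficient yeast mutant following compound treatment, calculated relative to cultures that received vehicle.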

[8] = NCI Yeast Anticancer Drug Screen. Data for the sgs1 mgt1 strain (AID 161);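 further: 0% = growth of cultures given vehicle only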; conditions: S. cerevisiae sgs1 mgt1 strain, stronger effect = higher value
Outline: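 Read-out: growth inhibition vs vehicle controls. Cells: mutant yeast strain deficient in DNA damage repair.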

[9] = NCI Yeast Anticancer Drug Screen. Data for the CLN2oe strain (AID 163);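 further: 0% = growth of vehicle-only control cultures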; conditions: S. cerevisiae CLN2oe strain, stronger effect = higher value
Outline: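 Read-out: yeast growth inhibition, expressed relative to vehicle-only controls. The strain bears an engineered cell-cycle alteration.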

[10] = NCI Yeast Anticancer Drug Screen. Data for the cln2 rad14 strain (AID 165);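 further: 0% = growth equal to vehicle treated cultures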; conditions: S. cerevisiae cln2 rad14 strain, stronger effect = higher value
Outline: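 cln2 rad14 yeast strain; compound exposure; growth inhibition read vs vehicle controls.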

[11] = NCI Yeast Anticancer Drug Screen. Data for the bub3 strain (AID 167); conditions: S. cerevisiae bub3 mutant strain, stronger effect = higher value
Outline: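 Mutant yeast screening strain plus compound; vehicle-treated cultures serve as the 0% inhibition reference.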

[12] = NCI Yeast Anticancer Drug Screen. Data for the wt2 strain (AID 169); conditions: S. cerevisiae wt2 strain growth inhibition, stronger effect = higher value
Outline: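 Read-out: growth inhibition versus vehicle-treated control cultures after compound exposure of the yeast strain.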

[13] = NCI Yeast Anticancer Drug Screen. Data for the mlh1 strain (AID 171);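 further: 0% = growth of vehicle-treated control cultures of the same strain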; conditions: S. cerevisiae mlh1 strain growth inhibition, stronger effect = higher value
Outline: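 Read-out: growth inhibition versus vehicle controls. Strain: engineered yeast with a defined DNA repair or cell cycle defect, compound-treated.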

[14] = NCI Yeast Anticancer Drug Screen. Data for the sgs1 strain (AID 173);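 further: 0% = growth of vehicle-only control cultures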; conditions: S. cerevisiae sgs1 mutant, stronger effect = higher value
Outline: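 Read-out: yeast growth inhibition relative to vehicle controls, following compound exposure of a strain with a defined DNA repair/cell cycle alteration.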

[15] = NCI Yeast Anticancer Drug Screen. Data for the rad18 strain (AID 177); conditions: S. cerevisiae rad18 mutant growth inhibition, stronger effect = higher value
Outline: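 Readout: growth inhibition vs vehicle controls. Cells: genetically altered yeast strain, DNA repair defect.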

[16] = at 5.0 µM (retest, dose inferred, filed as 0.5)
[17] = at 50.0 µM (retest, dose inferred, filed as 5.0)

Measured: growth inhibition

CC(C)N(CCCNc1c2ccccc2nc2cccc([N+](=O)[O-])c12)C(C)C
inactive: [1]; at 1.2 µM 51% | [2]; at 1.2 µM 0% | [2]; at 3.7 µM 5% | [2]; at 11.0 µM 43% | [3]; at 1.2 µM 52% | [4]; at 1.2 µM -1% | [4]; at 3.7 µM 8% | [4]; at 11.0 µM 67% | [5]; at 1.2 µM 42% | [6]; at 1.2 µM 12% | [9]; at 1.2 µM -9% | [9]; at 3.7 µM -12% | [9]; at 11.0 µM 51% | [11]; at 1.2 µM -20% | [11]; at 3.7 µM -18% | [11]; [16] -10% | [11]; at 11.0 µM 17% | [11]; at 50.0 µM 33.5% | [12]; at 1.2 µM 1% | [12]; at 3.7 µM 14% | [12]; at 11.0 µM 68% | [13]; at 1.2 µM 6% | [13]; at 3.7 µM 14%
active: [1]; at 3.7 µM 87% | [1]; at 11.0 µM 95% | [1]; at 33.0 µM 97% | [1]; at 100.0 µM 98% | [2]; at 33.0 µM 94% | [2]; at 100.0 µM 98% | [3]; at 3.7 µM 86% | [3]; at 11.0 µM 93% | [3]; at 33.0 µM 95% | [3]; at 100.0 µM 96% | [4]; at 33.0 µM 97% | [4]; at 100.0 µM 99% | [5]; at 3.7 µM 82% | [5]; [16] 86% | [5]; at 11.0 µM 92% | [5]; at 33.0 µM 94% | [5]; [17] 98% | [5]; at 50.0 µM 92.8% | [5]; at 100.0 µM 97% | [6]; at 3.7 µM 76% | [6]; [16] 88% | [6]; at 11.0 µM 97% | [6]; at 33.0 µM 98% | [6]; [17] 99% | [6]; at 50.0 µM 94.5% | [6]; at 100.0 µM 99% | [7]; at 1.2 µM 93% | [7]; at 3.7 µM 98% | [7]; at 11.0 µM 99% | [7]; at 33.0 µM 99% | [7]; at 100.0 µM 99% | [8]; [16] 91% | [8]; [17] 98% | [8]; at 50.0 µM 94.5% | [9]; at 33.0 µM 91% | [9]; at 100.0 µM 96% | [10]; [16] 97% | [10]; [17] 98% | [10]; at 50.0 µM 95.7% | [11]; at 33.0 µM 90% | [11]; [17] 97% | [11]; at 100.0 µM 98% | [12]; at 33.0 µM 96% | [12]; at 100.0 µM 98% | [13]; at 11.0 µM 72% | [13]; at 33.0 µM 96% | [13]; at 100.0 µM 98% | [14]; at 1.2 µM 80% | [14]; at 3.7 µM 91% | [14]; at 11.0 µM 95% | [14]; at 33.0 µM 97% | [14]; at 100.0 µM 98% | [15]; at 1.2 µM 95% | [15]; at 3.7 µM 95% | [15]; at 11.0 µM 95% | [15]; at 33.0 µM 95% | [15]; at 100.0 µM 98%
